Measurements from PubChem BioAssay AID2533 (National Center for Advancing Translational Sciences (NCATS), 2010).
Records with an inconclusive call do not appear. The source made the active and inactive calls. Calls come from the whole dose curve; as a rule, active = well fitted activation curve with a large enough effect; inconclusive = small, poorly fitted or top-dose-only effect; inactive = flat fitted curve, though single readings scatter.

target: Pyruvate kinase PKM (Homo sapiens) (UniProt P14618); test: Confirmation Concentration-Response Assay for Activators of Human Muscle isoform 2 Pyruvate Kinase: for Probe SAR; settings: purified PKM2, ATP generation, Kinase-Glo luminescence; series mostly up to 57.5 µM; activity change, positive = activation: at the top concentration; note: nearly all actives have a fitted effect of over 60% in size; for activity change, positive = activation: % of control where 0% means no effect
Sequence (P14618 whole entry, looked up, canonical isoform): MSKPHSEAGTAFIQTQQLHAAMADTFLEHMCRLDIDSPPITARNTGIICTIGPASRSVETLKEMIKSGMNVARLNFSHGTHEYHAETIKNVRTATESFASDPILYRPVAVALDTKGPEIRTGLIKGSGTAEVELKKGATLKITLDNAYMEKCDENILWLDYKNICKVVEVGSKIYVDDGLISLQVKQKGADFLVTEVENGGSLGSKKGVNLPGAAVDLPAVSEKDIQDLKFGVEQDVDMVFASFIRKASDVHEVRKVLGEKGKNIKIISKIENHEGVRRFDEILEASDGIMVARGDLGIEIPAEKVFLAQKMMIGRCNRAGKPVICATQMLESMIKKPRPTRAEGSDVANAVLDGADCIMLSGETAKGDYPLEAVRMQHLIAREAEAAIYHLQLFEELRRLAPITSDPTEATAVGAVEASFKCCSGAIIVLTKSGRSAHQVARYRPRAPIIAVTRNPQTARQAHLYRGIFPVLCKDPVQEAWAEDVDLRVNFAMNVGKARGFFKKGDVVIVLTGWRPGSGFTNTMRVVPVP
Procedure, shortened: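 Purified hPK-M2 at 0.1 nM final converted ADP (0.1 mM) and PEP (0.5 mM) to ATP over 1 hour at room temperature in imidazole buffer, pH 7.2. ATP formed was measured by Kinase-Glo luminescence, normalized to no-enzyme and uninhibited controls.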
Potency is the fitted concentration of half-maximal effect.

Row | Structure (SMILES) | activity change, positive = activation | Potency
1 | O=S1(=O)N=C(Oc2ccccc2F)c2ccccc21 | 12% (inactive) | 
2 | Cc1ccc2nc(-c3cccs3)c(Nc3ccccc3)n2c1 | 11.6% (inactive) | 
3 | Fc1ccccc1-c1ccc(-c2nc3ccc(Cl)cn3c2Nc2ccc(Cl)cc2)o1 | 0.0036% (inactive) | 
4 | CC(=O)N1CCc2cc(S(=O)(=O)Nc3ccc(C)c(C)c3)ccc21 |  | 1630 nM (active)
5 | O=C1CCc2cc(S(=O)(=O)Nc3ccccc3Cl)ccc2N1 |  | 18300 nM (active)
6 | Cc1cc2c(s1)c1cnn(Cc3cc(F)c(F)cc3F)c(=O)c1n2C |  | 1120 nM (active)
7 | CSc1cc2c(s1)c1cnn(Cc3cccc(O)c3)c(=O)c1n2C |  | 41.1 nM (active)
8 | O=C1c2ccccc2C(=O)N1c1ccccn1 | 10.4% (inactive) | 
9 | COc1cc(F)c(S(=O)(=O)N2CCCN(S(=O)(=O)c3ccc(N)cc3)CC2)c(F)c1 |  | 1300 nM (active)
10 | COc1ccc(-c2nc3ccccn3c2Nc2ccccc2C)cc1 |  | 14600 nM (active)
11 | Cc1cccc(NS(=O)(=O)c2ccc3c(c2)CCC(=O)N3)c1 |  | 1830 nM (active)
12 | CCSC1=NS(=O)(=O)c2ccccc21 | 8.09% (inactive) | 
13 | O=C1c2ccccc2C(=O)N1c1ccccc1O | 4.71% (inactive) | 
14 | COc1ccc(O)cc1 | 7.63% (inactive) | 
15 | CCNc1cccc(S(=O)(=O)N2CCCN(S(=O)(=O)c3ccc4c(c3)OCCO4)CC2)c1 |  | 206 nM (active)
16 | O=C1c2ccccc2C(=O)N1c1cncc2ccccc12 | 11.1% (inactive) | 
17 | COc1ccccc1OC1=NS(=O)(=O)c2ccccc21 | 14.5% (inactive) | 
18 | O=S(=O)(c1cccc(O)c1)N1CCN(S(=O)(=O)c2c(F)cccc2F)CC1 |  | 580 nM (active)
